Experimental data as given in PubChem BioAssay (Tox21).
“And” between values parts separate entries of the source, which are not always exact repeats. Equal entries are not always repeated. Records with an inconclusive call do not appear. Where a call stands in place of a potency, no number is given. Unmarked numbers belong to inactive results. The source made the active and inactive calls. Unless noted, calls follow the shape of the dose curve; as a rule, active = well fitted curve in the direction sought with a large enough effect in the repeat runs; inconclusive = weak or mixed curves; inactive = no such curve, though single readings can be large; an effect the other way counts as inactive or inconclusive.

Columns and labels:
[1] = qHTS assay to identify small molecule agonists of the NFkB signaling pathway - cell viability counter screen (AID 1159515; calls by dose curve; also: nearly all actives have a fitted effect of over 55% in size; also: potency is read from the fitted curve at half-maximal effect)
How it was run: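 Cells are seeded (2,000 NFkB-bla ME-180 per well), rested overnight, and dosed with DMSO-dissolved compounds for 5 hr at 37 C. Viability is then read by CellTiter-Glo luminescence after 30 min at room temperature.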

[2] = qHTS assay to identify small molecule agonists of the endoplasmic reticulum stress response signaling pathway (AID 1159516; active = well fitted activation curve with a large enough effect in the signal ratio in the repeat runs, not every such curve was filed as active; the % refers to the signal ratio)
How it was run: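 Cells are seeded at 1,500 per well and incubated overnight. Compounds in DMSO are added for 5 hr at 37 C, then beta-lactamase FRET substrate for 2 hr at room temperature, and fluorescence at 460 and 530 nm is measured.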

[3] = qHTS assay to identify small molecule agonists of the endoplasmic reticulum stress response signaling pathway - cell viability counter screen (AID 1159517; calls by dose curve; also: nearly all actives have a fitted effect of over 50% in size; also: potency is read from the fitted curve at half-maximal effect)
How it was run: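 Steps: seed 1,500 ESRE-bla HeLa cells per well; incubate overnight at 37 C, 5% CO2; add compounds in DMSO for 5 hr; run FRET substrate 2 hr RT; add CellTiter-Glo, wait 30 min, read luminescence.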

[4] = molecular target: Nuclear receptor ROR-gamma (Homo sapiens) (UniProt P51449); assay: qHTS assay to identify small molecule antagonists of the retinoid-related orphan receptor gamma (ROR-gamma) signaling pathway (AID 1159521; also: nearly all actives have a fitted effect of over 50% in size; also: potency is read from the fitted curve at half-maximal effect)
How it was run: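 Luminescence readout (ONE-Glo, 30 min RT) after 16 h doxycycline induction; loss of signal scored as antagonism. CHO cells with TET-inducible RORγ and RORE-LUC reporter; compounds added 2 h before 1 uM final doxycycline.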

[5] = qHTS assay to identify small molecule agonists of the AP-1 signaling pathway - cell viability counter screen (AID 1159525; calls by dose curve; also: nearly all actives have a fitted effect of over 55% in size; also: potency is read from the fitted curve at half-maximal effect)
How it was run: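 Same-well cytotoxicity counter screen of the Tox21 10K library in ME-180 cells. The readout is ATP-dependent luminescence after 5 h compound treatment. Data are normalised to DMSO and tetra n-octyl ammonium bromide controls.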

[6] = qHTS assay to identify small molecule agonists of the RXR signaling pathway - cell viability counter screen (AID 1159529); also: nearly all actives have a fitted effect of over 50% in size; also: potency is read from the fitted curve at half-maximal effect
How it was run: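 Luminescence from CellTiter-Glo (30 min, RT) measured viability in the same wells as the beta-lactamase reporter readout. Cells: GeneBLAzer RXR-alpha HEK 293T, 2% charcoal-stripped FBS. Compound exposure 16 hr, 37 C.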

[7] = qHTS assay to identify small molecule agonists of the retinoic acid receptor (RAR) signaling pathway (AID 1159553); also: potency is read from the fitted curve at half-maximal effect
How it was run: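 Seed C3RL4 reporter cells at 1,000 per well and incubate overnight at 37 C. Add compounds in DMSO, incubate 6 hr. Add luciferase reagent, wait 30 min at room temperature, read luminescence.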

[8] = qHTS assay to identify small molecule antagonists of the vitamin D receptor (VDR) signaling pathway - cell viability counter screen (AID 743225); also: nearly all actives have a fitted effect of over 50% in size; also: potency is read from the fitted curve at half-maximal effect
How it was run: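 Viability counter screen run in the same wells as the beta-lactamase reporter assay: HEK 293T VDR-UAS-bla cells, 16 h compound exposure at 37C with 3 nM (final) 1-alpha,25-dihydroxyvitamin D3. CellTiter-Glo luminescence, 30 min, room temperature.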

[9] = qHTS assay to identify small molecule antagonists of the retinoid-related orphan receptor gamma (ROR-gamma) signaling pathway - cell viability counter screen (AID 1159520); also: nearly all actives have a fitted effect of over 50% in size; also: potency is read from the fitted curve at half-maximal effect
How it was run: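 Tet-on ROR gamma CHO cells were given compounds for 2 hr, then doxycycline hyclate at 1 uM final, and incubated 16 hr at 37 C. Viability was measured as ATP content by CellTiter-Glo luminescence.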

[10] = qHTS assay to identify small molecule agonists of the AP-1 signaling pathway (AID 1159526; calls by dose curve)
[11] = molecular target: Retinoic acid receptor RXR-alpha (Homo sapiens) (UniProt P19793); assay: qHTS assay to identify small molecule agonists of the RXR signaling pathway (AID 1159527; calls by dose curve; also: nearly all actives have a fitted effect of over 35% in size)
How it was run: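 Agonist mode; 9-cis retinoic acid positive control. HEK 293T UAS-bla reporter cells, 2% charcoal-stripped FBS, 16 hr compound exposure at 37 C/5% CO2. LiveBLAzer B/G FRET substrate 2 hr RT; ex 405, em 460/530 nm.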

[12] = qHTS assay to identify small molecule antagonists of the retinoic acid receptor (RAR) signaling pathway (AID 1159552; also: nearly all actives have a fitted effect of over 50% in size; also: potency is read from the fitted curve at half-maximal effect)
How it was run: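 Luminescence from a RARE luciferase reporter in C3RL4 cells served as read-out. Cells received compounds together with 1 uM final retinol and incubated 6 hr at 37 C before detection reagent was added for 30 min at room temperature.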

[13] = qHTS assay to identify small molecule antagonists of the estrogen related receptor (ERR) signaling pathway from Tox21 library - cell viability counter screen (AID 1224834); also: nearly all actives have a fitted effect of over 30% in size; also: potency is read from the fitted curve at half-maximal effect
How it was run: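 ERR cells, 2,000/well; 6 h settle at 37 C/5% CO2; pin-tool compound transfer in DMSO; 17.5 h at 37 C; CellTiter-Fluor, 30 min; fluorescence intensity.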

[14] = qHTS assay to identify small molecule antagonists of the retinoid acid receptor (RAR) signaling pathway - cell viability counter screen (AID 1159551); also: nearly all actives have a fitted effect of over 35% in size; also: potency is read from the fitted curve at half-maximal effect
How it was run: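 Cells (C3RL4) are plated, incubated overnight, dosed with compound in DMSO, then given retinol at 1 uM final. After 6 h at 37 C, CellTiter-Glo is added and luminescence read following 30 min at room temperature.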

Chain of Retinoic acid receptor RXR-alpha (Homo sapiens) (P19793 whole entry, looked up): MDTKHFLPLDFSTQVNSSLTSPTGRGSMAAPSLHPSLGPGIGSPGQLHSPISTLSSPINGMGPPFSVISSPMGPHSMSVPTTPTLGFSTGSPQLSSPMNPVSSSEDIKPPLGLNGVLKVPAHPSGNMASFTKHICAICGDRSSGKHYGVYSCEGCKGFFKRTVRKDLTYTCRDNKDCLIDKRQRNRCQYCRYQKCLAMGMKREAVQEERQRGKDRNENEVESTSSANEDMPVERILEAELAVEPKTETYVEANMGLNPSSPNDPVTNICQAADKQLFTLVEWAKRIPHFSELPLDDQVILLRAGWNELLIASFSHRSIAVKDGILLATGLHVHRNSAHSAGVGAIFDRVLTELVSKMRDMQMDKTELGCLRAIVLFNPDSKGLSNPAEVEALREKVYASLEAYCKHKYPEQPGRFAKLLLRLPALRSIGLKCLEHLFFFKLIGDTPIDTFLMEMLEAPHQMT

| Compound | Potency [1] | Potency [2] | Potency [3] | Potency [4] | Potency [5] | Potency [6] | Potency [7] | Potency [8] | Potency [9] | Potency [10] | Potency [11] | Potency [12] | Potency [13] | Potency [14] |
| --- | --- | --- | --- | --- | --- | --- | --- | --- | --- | --- | --- | --- | --- | --- |
| COC(=O)N(OC)c1ccccc1COc1ccn(-c2ccc(Cl)cc2)n1 | inactive | inactive | inactive | 0.273 µM (active) | inactive | inactive | inactive | – | – | – | – | – | – | – |
| CCCCC(CC)COC(=O)OOC(C)(C)C (configuration not stated) | inactive | inactive | – | inactive | inactive | inactive | inactive | inactive | inactive | inactive | inactive | inactive | inactive | – |
| CCc1cccc(C)c1N(C(=O)CCl)[C@@H](C)COC | inactive | inactive | inactive | – | inactive | – | inactive | – | – | inactive | – | – | – | inactive |
| CCOP(=S)(NC(C)C)Oc1ccccc1C(=O)OC(C)C (configuration not stated) | inactive | inactive | inactive | 21.7 µM (active) | – | – | – | inactive | – | inactive | – | 54.5 µM (active) | – | inactive |
| CN(C)c1ccc(N)cc1 | inactive | inactive | inactive | – | inactive | 42.6 µM (active) | 0.596 µM (active) | – | – | – | – | inactive | 23.7 µM (active) | – |
| Clc1ccc(C(Cl)(Cl)Cl)cc1Cl | inactive | inactive | – | inactive | inactive | inactive | – | inactive | 53.3 µM (active) | inactive | inactive | – | inactive | – |
| CCC(C)Br (configuration not stated) | inactive | inactive | – | inactive | inactive | inactive | – | inactive | inactive | inactive | inactive | – | inactive | inactive |
| CCOC(=O)Cc1ccccc1 | inactive | inactive | – | inactive | inactive | inactive | – | – | inactive | inactive | inactive | inactive | – | inactive |
| O=[N+]([O-])c1ccc(CCl)cc1 | inactive | inactive | – | inactive | inactive | inactive | inactive | inactive | inactive | inactive | – | inactive | inactive | inactive |
| CCCCCCC[CH2][Sn]([Cl])([Cl])[CH2]CCCCCCC | inactive | inactive | inactive | – | inactive | – | inactive | inactive | – | – | – | inactive | – | inactive |
| Oc1cc(Cl)cc(Cl)c1 | inactive | inactive | – | inactive | inactive | inactive | inactive | inactive | inactive | inactive | inactive | inactive | inactive | inactive |
| COCCC#N | inactive | inactive | – | inactive | inactive | inactive | inactive | – | inactive | inactive | inactive | inactive | inactive | inactive |
| COc1nc(C)nc(NC(=O)NS(=O)(=O)c2ccccc2Cl)n1 | inactive | inactive | – | inactive | inactive | – | inactive | inactive | inactive | inactive | inactive | inactive | inactive | – |
| CC(=O)C(Cl)C(=O)N(C)C (configuration not stated) | inactive | inactive | inactive | – | inactive | inactive | – | – | – | inactive | inactive | – | – | inactive |
| FC(F)C(F)(F)OCC(Cn1cncn1)c1ccc(Cl)cc1Cl (configuration not stated) | inactive | inactive | inactive | – | inactive | 48.7 µM (active) | inactive | inactive | – | inactive | inactive | 24.2 µM (active) | 43 µM (active) | inactive |
| Cc1ccccc1OP(=O)(Oc1ccccc1C)Oc1ccccc1C | inactive | inactive | inactive | 54.7 µM (active) | inactive | – | – | inactive | – | – | – | – | inactive | inactive |
| CN1CCc2cc3c(cc2C1O)OCO3 (configuration not stated) | inactive | – | inactive | inactive | inactive | inactive | – | inactive | inactive | inactive | – | – | – | inactive |
| Cc1cnc2c(C(=O)O)c(Cl)ccc2c1 | inactive | inactive | – | – | inactive | inactive | – | inactive | inactive | inactive | inactive | – | inactive | – |
| Nc1nc(N)c(N)c(N)n1 | inactive | – | inactive | inactive | inactive | – | inactive | inactive | inactive | inactive | – | inactive | – | inactive |
| O=[N+]([O-])C(Br)Br | inactive | – | 55 µM (active) | inactive | inactive | inactive | inactive | inactive | 21.7 µM (active) | inactive | inactive | inactive | – | inactive |
| [O]=[Cr](=[O])([OH])[O][Cr](=[O])(=[O])[OH] | 30.8 µM (active) | – | 22.1 µM (active) and 34.6 µM (active) | 4.9 µM (active) and 4.32 µM (active) | 24.8 µM (active) | 0.0027 µM (active) | inactive | 19.7 µM (active) and 21.8 µM (active) | 5.5 µM (active) and 2.43 µM (active) | inactive | – | – | – | 17.4 µM (active) and 27.3 µM (active) |
